For assay [1], the system named is CRL-7250. Briefly: Cytotoxic Profiling of Annotated Libraries Using Quantitative High-Throughput Screening (AID 1296008). Also: nearly all actives have a fitted effect of over 60% in size. As to max response: % is scaled to controls: 0 for no effect and ±100 for the full control effect. The settings on record: Five cell lines viability, CellTiter-Glo ATP luminescence, 48-72 h; max response: hits give low values. The method in brief:
(§1)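 Cells exposed to compounds for 48 or 72 hr at 37 degrees Celsius. Viability read as ATP-coupled luminescence with CellTiter-Glo after 10 min at room temperature.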
On the technique in general: ATP-based viability assays read luminescence as a measure of living cells.

Assay [2] deals with HEK293. The assay is described as above. The following applies: Five cell lines viability, CellTiter-Glo ATP luminescence, 48-72 h; max response: hits give low values. The method in brief:
as §1

Assay [3] has as its system HaCat. Described as above. The settings on record: Five cell lines viability, CellTiter-Glo ATP luminescence, 48-72 h; max response: hits give low values. The method in brief:
as §1

Assay [4] concerns KB-3-1. The assay is described as above. The settings on record: Five cell lines viability, CellTiter-Glo ATP luminescence, 48-72 h; max response: hits give low values. The method in brief: as §1
Assay [5] has as its system NIH3T3. Described as above. The following applies: Five cell lines viability, CellTiter-Glo ATP luminescence, 48-72 h; max response: hits give low values. The method, boiled down: as §1
Assay [6] has as its system MCC-26. Kind of assay: qHTS assay to identify novel small-molecules to repurpose for Merkel cell carcinoma treatment (AID 1296009). Also: nearly all actives have a fitted effect of over 60% in size. The following applies: MCC and control cell lines, CellTiter-Glo viability, 72 h; series mostly up to 46 µM. The method, boiled down:
(§2)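 CellTiter-Glo luminescence after 72 hr compound exposure at 37 degree celsius gave cell viability. Libraries NPC and MIPE were run as 8- and 11-point dose responses; RLUs normalized to DMSO (negative) and no-cell (cytotoxicity) controls.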

The subject of assay [7] is MKL-1. Described as above. The following applies: MCC and control cell lines, CellTiter-Glo viability, 72 h; series mostly up to 46 µM. The method, boiled down:
as §2

Assay [8] concerns UISO. The assay is described as above. The following applies: MCC and control cell lines, CellTiter-Glo viability, 72 h; series mostly up to 46 µM. The method, boiled down: as §2
Assay [9] has as its system WaGa. Described as above. The following applies: MCC and control cell lines, CellTiter-Glo viability, 72 h; series mostly up to 46 µM. The method in brief: as §2
For assay [10], the system named is MCC-13. The assay is described as above. The following applies: MCC and control cell lines, CellTiter-Glo viability, 72 h; series mostly up to 46 µM. The method in brief:
as §2

Assay [11] relates to CASKI. Kind of assay: Primary qHTS to identify gynecologic anti-cancer compounds using libraries of approved drugs and bioactive compounds (AID 1345084). Also: nearly all actives have a fitted effect of over 55% in size. The following applies: Gynecologic cancer cell panel viability, ATPlite luminescence, 48 h; series mostly up to 57.5 µM. The method, boiled down:
(§3)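 Cells, 1,000 per well, were allowed to settle for 16 h at 37 C before compound addition. Five concentrations were tested for 48 h, and viability was read by ATPlite luminescence after 15 min at room temperature.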
Background: qHTS replaces the single test concentration by a dilution series.

The test system of assay [12] is Es-2. Described as above. The settings on record: Gynecologic cancer cell panel viability, ATPlite luminescence, 48 h; series mostly up to 57.5 µM. The method in brief: as §3
The test system of assay [13] is MKL-2. Kind of assay: qHTS assay to identify novel small-molecules to repurpose for Merkel cell carcinoma treatment (AID 1296009). Also: nearly all actives have a fitted effect of over 60% in size. The settings on record: MCC and control cell lines, CellTiter-Glo viability, 72 h; series mostly up to 46 µM. The method in brief:
as §2

Assay [14] concerns HeLa. Kind of assay: Primary qHTS to identify gynecologic anti-cancer compounds using libraries of approved drugs and bioactive compounds (AID 1345084). Also: nearly all actives have a fitted effect of over 55% in size. The settings on record: Gynecologic cancer cell panel viability, ATPlite luminescence, 48 h; series mostly up to 57.5 µM. The method in brief:
as §3

Assay [15] concerns C33A. The assay is described as above. The settings on record: Gynecologic cancer cell panel viability, ATPlite luminescence, 48 h; series mostly up to 57.5 µM. The method, boiled down: as §3

Where “and” joins values, the source holds several entries; their conditions need not be identical. Identical values can stand only once. Results filed as inconclusive are left out. Values without a mark were called inactive. Calls of active or inactive are those of the source. Calls follow the shape of the dose curve; as a rule, active = well fitted curve in the direction sought with a large enough effect; inconclusive = small, poorly fitted or top-dose-only effect, or another doubt; inactive = no such curve, though single readings can be large; an effect the other way counts as inactive or inconclusive.
Potency is read from the fitted curve at half-maximal effect.

In the case of `CC(C)N1[N]C(=C2C=c3cc(O)ccc3=N2)c2c(N)ncnc21`, the Potency in [1] was 41.8 nM (active); in [2] it was 0.469 µM (active); in assay [3], 11.8 µM (active); in assay [4], 1.18 µM (active); in assay [5], 0.526 µM (active); in [6], 14.8 µM (active). The values for the Potency in assay [7], in assay [8] and in [9] were 10.5 µM (active), 0.833 µM (active) and 5.9 µM (active), respectively.

As to `FC(F)c1nc2ccccc2n1-c1nc(N2CCOCC2)nc(N2CCOCC2)n1`, the Potency in [1] is 590 nM (active) and 1.16 µM (active); in [2], 1.46 µM (active); in [3] it was 3.26 µM (active); in [4], 2.59 µM (active); in assay [5] it was 662 nM (active) and 1.64 µM (active); in assay [11], 2.24 µM (active). Also, the Potency in [12] was 14.1 µM (active). The Potency result in assay [10] is “inactive”.

Turning to `CNC(=O)c1ccc(Nc2cc(Nc3ccccc3S(=O)(=O)C(C)C)c3cc[nH]c3n2)nc1`, the Potency is 3320 nM (active) in assay [1]; 2.09 µM (active) in assay [2]; 2.96 µM (active) in assay [3]; 1.32 µM (active) in assay [4]; 2.35 µM (active) in assay [5]; 2.64 µM (active) in assay [7]. Besides, the Potency was 7.43 µM (active) in assay [13], 5.9 µM (active) in assay [8] and 4.18 µM (active) in assay [9].

As for `C[C@H](NC(=O)C(C#N)=Cc1cccc(Br)n1)c1ccccc1`, the Potency in [1] was 5260 nM (active); in assay [2] it was 4.18 µM (active); in assay [3], 10.5 µM (active); in [4], 4.69 µM (active); in [5] it was 9.35 µM (active). The Potency result in assay [10], in assay [6], in assay [7] and in assay [9] was “inactive” each time.

`NC(=O)c1ncn([C@@H]2O[C@H](CO)[C@@H](O)[C@@H]2O)c1O`: the max response was -0.101% in assay [1], 1.7% in assay [2], 4.1% in assay [3] and 6.36% in [4]. In addition, the Potency entry in [10], in [6], in assay [7], in [13], in assay [8] and in assay [9] was “inactive” throughout.

As to `CN[C@@H]1C[C@H]2O[C@@](C)([C@H]1OC)n1c3ccccc3c3c4c(c5c6ccccc6n2c5c31)C(=O)N[C@H]4O`, the Potency in [1] is 264 nM (active); in assay [2], 0.469 µM (active); in [3], 1.48 µM (active); in [4], 2.64 µM (active); in assay [5], 0.166 µM (active); in assay [10], 0.332 µM (active). Also, the Potency in assay [6] was 1.66 µM (active); in assay [7], 5.26 µM (active); in [8], 1.87 µM (active); in [9] it was 1.32 µM (active).

With `C=C1CCC2[C@](C)(CO)C(O)CC[C@]2(C)C1CC=C1C(=O)OCC1O` (stereo not given in full), the max response in [1] is -1.23%; in assay [2], -3.28%; in assay [3], -3.92%; in assay [4], 8.99%; in assay [5], 3.77%. The Potency entry in assay [10], in assay [7], in [13], in assay [8] and in assay [9] was “inactive” in each case.

Consider `Cc1ncc(-c2ccnc(Nc3ccc(S(C)(=O)=O)cc3)n2)n1C(C)C`, for which the Potency in [1] is 3720 nM (active); in [2], 4.61 µM (active); in [3], 8.33 µM (active) and 5.8 µM (active); in assay [4], 5.26 µM (active) and 5.17 µM (active); in assay [5], 13.2 µM (active); in [11], 7.08 µM (active). The results for the Potency in assay [12] and in assay [14] were 10 µM (active) and 7.08 µM (active), respectively.

Turning to `CC(Cc1ccc(O)c(O)c1)(NN)C(=O)O` (stereo not given), the result in assay [1] was inactive. Moreover, the max response in [2] is -17.2%; in [3], -11%; in [4], -1.08%; in assay [5], -2.89%. Besides, the Potency entry in assay [10], in [6], in assay [7], in assay [8] and in [9] was “inactive” throughout.

In the case of `Cc1cnc(NC(=O)Nc2cc(Br)c(C)cc2OC[C@@H]2CNCCO2)cn1`, the max response in assay [1] is -18.7%; in assay [3] it was 1.25%; in assay [4] it was -6.69%. Further, the results for the Potency in assay [2] and in [5] were 1.32 µM (active) and 4.18 µM (active), respectively. Also, the Potency result in assay [10], in assay [6], in [13] and in assay [9] was “inactive” each time.

`Cc1cnc(Nc2ccc(CN3CCOCC3)cc2)nc1Nc1cccc(S(=O)(=O)NC(C)(C)C)c1`: the Potency is 3.32 µM (active) and 4.61 µM (active) in assay [1]; 3.66 µM (active) in assay [2]; 2.64 µM (active) and 2.31 µM (active) in [3]; 4.18 µM (active) and 1.46 µM (active) in assay [4]; 13.2 µM (active) in [10]; 8.33 µM (active) in assay [6]. In addition, the Potency in assay [7] was 11.8 µM (active); in assay [9], 10.5 µM (active); in [11], 8.91 µM (active); in [14], 1 µM (active).

As to `c1cncc(CN2CCC(n3ncc4c(N5CCOCC5)nc(-c5ccc6[nH]ccc6c5)nc43)CC2)c1`, the Potency was 4.18 µM (active) and 7.31 µM (active) in assay [1]; 5.8 µM (active) in assay [2]; 14.8 µM (active) and 18.4 µM (active) in assay [3]; 10.3 µM (active) in assay [4]; 9.35 µM (active) and 5.17 µM (active) in assay [5]; 31.6 µM (active) in [15]. Besides, in [11], the Potency was 10 µM (active). Also, the Potency entry in assay [7] was “inactive”.

Consider `Cn1cc(CNCC2CCN(c3ncc(C(=O)NO)cn3)CC2)c2ccccc21`, for which the Potency in assay [1] was 332 nM (active); in assay [2], 0.187 µM (active); in assay [3], 0.662 µM (active); in assay [4], 0.132 µM (active); in assay [5], 0.526 µM (active); in [10], 0.833 µM (active). For the same compound, the Potency in assay [6] is 0.59 µM (active); in assay [13] it was 0.0332 µM (active); in [8] it was 0.264 µM (active); in assay [9] it was 0.0296 µM (active).

As for `C#C[C@]1(O)CC[C@@H]2[C@@H]3CCC4=CC(=O)CC[C@@H]4[C@H]3CC[C@@]21CC`, the max response in assay [1] is -6.84%; in assay [2], -8.15%; in assay [3], -5.66%; in assay [4] it was -5.98%; in assay [5] it was -8.04%. In addition, the Potency entry in [10], in assay [7], in [13], in assay [8] and in assay [9] was “inactive” each time.

The values are drawn from PubChem BioAssay (NCATS).
